In the library only some 19% were active in any assay of this set; here they are far more common.
Pf growth 96h: P. falciparum growth inhibition at 96 hour, primary screen for plastid delayed-death inhibitors | P. falciparum luciferase reporter growth, 96 h | Potency, µM (top dose mostly 28.7 µM), inactives show at the highest dose activity change, negative = inhibition, most hits filed as inhibitors | hit rate 6.9% among 320,000 | AID 504834; further: potency means the concentration at half of the fitted maximal effect; on the % scale 0 is the no-effect control and ±100 the full control effect
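Erythrocytes infected with luciferase-expressing P. falciparum were dispensed at 2% hematocrit and 0.05% parasitemia (final), then incubated with compounds 96 hours at 37 C in 5% CO2. Luminescence after detection reagent addition reported growth.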
MARV entry inh: blocks Marburg virus binding to or entry into cells. Marburg virus pseudotyped entry inhibition, cell reporter. Potency, µM (doses to about 37.8 µM), for the others: top-dose activity change, negative = inhibition, usual class: inhibitors. hit rate 1.8% among 300,000. AID 540276; calls by dose curve; tested in HEK293 cells; further: potency means the concentration at half of the fitted maximal effect; on the % scale 0 is the no-effect control and ±100 the full control effect
Cycloheximide cs: affects cycloheximide protein synthesis inhibition readout, counter-screen | cell reporter, cycloheximide protein synthesis inhibition counterscreen | max response, % | hit rate 12% among 300,000; in the data active means max response mostly above about 13%, no sharp cut-off; inactive means mostly below about 14%; further: read at 38.3 µM for the half of the compounds with a filed dose; 0% is about no effect
Pf growth 48h: P. falciparum growth inhibition at 48 hours (one generation). P. falciparum luciferase growth in erythrocytes, 48 h. Potency, µM (doses to about 28.7 µM), inactives show at the highest dose activity change, negative = inhibition, usual class: inhibitors. hit rate 5.9% among 310,000. AID 504832; further: potency means the concentration at half of the fitted maximal effect; on the % scale 0 is the no-effect control and ±100 the full control effect
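Luciferase-expressing parasites in RBCs, 2% Hct / 0.1% parasitemia final; RPMI 1640 + 0.5% Albumax; 37 C, 5% CO2, one generation; luminescence read-out, lower signal = inhibition.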
Shiga toxin inh: inhibitors of Shiga toxin in Vero cells; hit rate 9.2% among 290,000; Vero cells, Shiga toxin protein synthesis inhibition reporter; inhibition, % at 38.7 µM; in the data active means inhibition mostly above about 28%, no sharp cut-off; inactive means mostly below about 43%; further: 0% is about no effect
LASV entry inh: Lassa virus entry inhibition | Lassa virus pseudotype entry inhibition, cell reporter | Potency, µM (highest dose often 37.9 µM), without a hit: at the top dose activity change, negative = inhibition, most hits filed as inhibitors | hit rate 1.2% among 300,000 | AID 540256; calls by dose curve; tested in HEK293 cells; further: potency means the concentration at half of the fitted maximal effect; on the % scale 0 is the no-effect control and ±100 the full control effect; nearly all actives have a fitted effect of over 50% in size
* hit, by the source's call; i = inactive; u = inconclusive; x = not tested or not shown; [ ] = dose if it differs, or a comment. Unless noted, the call rests on the fitted dose curve; in most records, active means well fitted inhibition curve with a large enough effect; inconclusive means small, poorly fitted or top-dose-only effect, or another doubt; inactive means no such curve, though single readings can be large or run the other way.

SMILES	Pf growth 96h	MARV entry inh	Cycloheximide cs	Pf growth 48h	Shiga toxin inh	LASV entry inh
Cc1ccccc1Nc1nc(N)nc(CSc2nnc(-c3ccccc3)n2C)n1	13µM*	2%	18*	u	31	-19%
Cc1cc(OCC(=O)NC2CCCCC2)ccc1Cl	5%	-5%	30*	23%	67*	u
O=C(CCCOc1ccc(Cl)cc1Cl)Nc1ccccn1	-19%	6%[46.1 µM]	15	38%	55*	27%[46.1 µM]
CC1CC(C)CN(C(=O)/C=C/c2ccc(S(=O)(=O)N3CCOCC3)cc2)C1 (stereo not given)	5.2µM*	-20%	x	9.3µM*	x	-17%
CCN(CC)S(=O)(=O)c1cccc(C(=O)NC(C(=O)Nc2nnc(C3CC3)s2)C(C)C)c1 (stereo not given)	8.3µM*	u	7	u	3	6%
COc1ccc(-n2c(Cn3c(=O)sc4ccccc43)nnc2SCC(N)=O)cc1	-24%	x	-5	x	-18	x
Cc1ccc(NC(=O)CN2C(=O)C(c3ccc(F)cc3)=NC2(C)C)c(C)c1	x	-13%[46.1 µM]	x	x	x	13%[46.1 µM]
O=C(Nc1nc2n(n1)C(c1ccc(Cl)cc1)CC(c1ccc(Cl)cc1)N2)c1ccco1 (stereo not given)	u	u	-1	10µM*	-5	u
COc1ccc(/C=C/C(=O)NC(=S)Nc2ccccc2)cc1OC	16%	-2%[46.1 µM]	5	15%	18	-8%[46.1 µM]
Cc1cccc(C)c1Nc1c(-c2cccs2)nc2ncccn12	x	u	x	x	x	1%[46.1 µM]
CCCCNC(=S)N1CCN(c2nc3ccccc3s2)CC1	u	x	-2	0%	-2	x
O=C(c1ccc(C(F)(F)F)cc1)N1CCC(=O)N(C(COCc2ccccc2)Cc2ccccc2)CC1 (stereo not given)	8.3µM*	-80%	2	u	-2	u
Cn1cnnc1Sc1ccc(/C=C(\CCC(=O)O)c2nc3ccccc3s2)cc1[N+](=O)[O-]	60%	8%	-1	35%	13	-24%
O=C(COC(=O)c1ccc(Cl)c(S(=O)(=O)N2CCCCCC2)c1)Nc1ccccc1	0%	-7%	35*	11%	56*	u
CN1CCN(c2nc3c(c(=O)[nH]c(=O)n3C)n2Cc2ccccc2)CC1	0.59µM*	-1%	-4	5%	-8	-10%
O=C1/C(=C/c2ccccc2)SC(=S)N1CCCC(=O)N1CCCCC1CCO (stereo not given)	7.4µM*	x	4	u	-3	x
Cc1cccc2c1NC(=O)C2=Nc1ccc(Cl)cc1	u	-24%[46.1 µM]	-2	3%	x	-5%[46.1 µM]
CC(=O)N1CCN([C@@H]2c3cccc4cccc(c34)[C@H]2NS(=O)(=O)c2ccccc2)CC1	x	-7%	x	x	x	x
O=C(c1cccc(F)c1)N1CCN(S(=O)(=O)Cc2ccccc2)CC1	0%	x	1	2.9µM*	-2	x
O=C(Nc1ccccc1N1CCOCC1)C1Cc2ccccc2CN1C(=O)c1ccco1 (stereo not given)	x	-11%[46.1 µM]	-3	10µM*	-13	-7%
COCCN(C(=O)Cc1cccs1)C(C(=O)NC1CCCC1)c1ccc(OC)c(OC)c1 (stereo not given)	19%	x	3	-28%	1	x
COc1ccccc1Nc1ccc(C(=O)NCc2cccs2)cn1	25%	-1%[46.1 µM]	-2	-7%	5	-24%
CC(=O)Nc1ccc(/C=C/c2ccc3c([N+](=O)[O-])cccc3n2)cc1	270%	-2%[46.1 µM]	33*	321%	70*	20%
CC(C)(C)C(=O)NC1CC2CCCC(C1)N2C(=O)Nc1cccc(Cl)c1 (stereo not given)	-7%	x	2	-45%	-12	x
N#C/C(=C\C=C\c1ccccc1)C(=O)N1CCCC1	u	-8%[46.1 µM]	22*	7.4µM*	70*	3%
COCCCNC(=O)/C=C/c1ccc(Cl)cc1	91%	2%	21*	31%	50*	6%
CCSc1nnc2ccc(-c3cccs3)nn12	u	x	11	-8%	7	x
CC(C)=CCc1c(O)cc2c(c1O)C(=O)CC(c1ccc(O)cc1)O2 (stereo not given)	22%	x	23*	-8%	29	x
CCOC(=O)c1ccc(COC(=O)CCc2nc3ccccc3[nH]c2=O)o1	u	u	-2	-23%	14	-9%
CC(C)CC(NC(=O)C(NC(=O)C1OC2OC(C)(C)OC2C2OC(C)(C)OC12)C(C)C)C(=O)O (stereo not given)	5%	3%[46.1 µM]	-2	-4%	-6	x

Compound activity: PubChem BioAssay, National Center for Advancing Translational Sciences (NCATS)
